Only some compounds are listed: those with a hit (about 4.1% of all), similar ones and a draw of the others.
rCAG RNA binder – binders of r(CAG) RNA repeats, primary screen, biochemical, fluorescence; hit rate 1.3% among 370,000; inhibition, % at 3 µM; r(CAG) RNA repeat, TO-PRO-1 dye displacement fluorescence; AID 651821, 2012;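 active = inhibition above the plate cutoff, the mean of all test compounds on that plate plus 3 SD, cut at about 35% in these data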;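 note: 0% = DMSO alone and 100% = 100 µM mitoxantrone as full dye displacement; higher means more dye released from RNA so lower well fluorescence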
ABHD5 PLIN5 PPI – ABHD5-PLIN5 interaction inhibitors, primary screen, cell lysate, split luciferase complementation, luminescence; Perilipin-5 (Homo sapiens) + 1-acylglycerol-3-phosphate O-acyltransferase ABHD5 (Homo …; Split G. princeps luciferase complementation, 4 h; inhibition, % at 4 µM; hit rate 0.78% among 360,000; AID 602281, 2012;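 active = inhibition above the mean inhibition across every tested compound plus 3 SD, cut at about 22% in these data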;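 note: 0% = DMSO only wells and the 100% control is not disclosed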
PRMT1 FP inh – PRMT1 methyltransferase inhibitors, primary screen, biochemical, fluorescence polarization; AID 652257, 2013; hit rate 1.3% among 370,000; Protein arginine N-methyltransferase 1 (Homo sapiens), Q99873; recombinant PRMT1, activity-based probe fluorescence polarization; inhibition, % at 2.79 µM;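 active = inhibition above about 21% made by adding two undisclosed values, limit read from the data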
Target sequence (Q99873 whole entry, looked up): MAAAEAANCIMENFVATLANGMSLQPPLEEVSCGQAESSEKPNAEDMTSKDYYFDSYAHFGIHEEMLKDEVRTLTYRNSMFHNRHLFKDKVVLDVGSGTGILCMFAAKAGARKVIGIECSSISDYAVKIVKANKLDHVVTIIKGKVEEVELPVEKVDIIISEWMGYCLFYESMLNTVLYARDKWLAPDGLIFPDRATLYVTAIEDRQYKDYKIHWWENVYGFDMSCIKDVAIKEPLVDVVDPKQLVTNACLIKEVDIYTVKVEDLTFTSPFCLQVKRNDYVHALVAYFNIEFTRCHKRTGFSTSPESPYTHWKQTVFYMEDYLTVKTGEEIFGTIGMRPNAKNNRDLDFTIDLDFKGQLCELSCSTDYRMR
MBD2 DNA inh – inhibitors of MBD2 binding to methylated DNA, primary screen, biochemical, TR-FRET, DNA-binding domain, human; hit rate 0.31% among 370,000; MBD2 binding to methylated oligonucleotide; inhibition, % at 4.4 µM; AID 686964, 2013; in the data active = inhibition above about 13%
LEDGF integ inh – blockers of LEDGF/p75-dependent integrase strand transfer – biochemical, TR-FRET, high throughput, primary screen; TR-FRET IN-LEDGF/p75 DNA integration, Eu/Cy5; inhibition, % at 3.7 µM; hit rate 0.64% among 370,000; HIV-1 integrase (with human LEDGF/p75);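 active = inhibition above the screen-wide mean plus 3 SD, cut at about 13% in these data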;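 note: signal is the Cy5 over europium emission ratio at 671 and 618 nm; 0% = plate median of compound wells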
UHRF1 binding – UHRF1 methylated DNA binding inhibitors, primary screen, counter-screen for MBD2 inhibitor project, biochemical, TR-FRET, human UHRF1, single concentration; hit rate 0.75% among 370,000; inhibition, % at 4.4 µM; UHRF1 binding to methylated oligo; in the data active = inhibition above about 21%;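 note: UHRF1 SRA domain binding a hemimethylated CpG hairpin DNA probe; 0% = median of test compound wells and 100% = reference inhibitor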
PRMT1 inh conf – PRMT1 methyltransferase inhibitors, confirmation, biochemical, fluorescence polarization, triplicate. shares compounds with PRMT1 FP inh. recombinant His-PRMT1, activity-based probe fluorescence polarization. inhibition, % at 2.79 µM. hit rate 42% among 3,300;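 active = mean inhibition across replicates above the hit cutoff derived for the earlier primary screen, cut at about 22% in these data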
Starred values were filed as active, the others as inactive; · = not tested or not shown.

SMILES | rCAG RNA binder | ABHD5 PLIN5 PPI | PRMT1 FP inh | MBD2 DNA inh | LEDGF integ inh | UHRF1 binding | PRMT1 inh conf
N#Cc1c(N)sc(=S)c2c1CCCCC2 | 14 | -15 | 40* | 10 | 19* | 21* | 36*
O=C1CC(N2CCN(c3ccc(O)cc3)CC2)C(=O)N1c1ccc2c(c1)OCO2 (centres undefined) | 3 | 5 | 39* | -6 | 0 | 0 | -1
Cc1cc(-c2n[nH]c(=S)n2/N=C/C(Cl)=C/c2ccccc2)n[nH]1 | 32 | 6 | 26* | -1 | -1 | 0 | 15
O=C(Nc1cccc(C(=O)O)c1)/C(=C\c1ccco1)NC(=O)c1ccccc1 | 4 | -1 | 14 | -2 | 4 | -1 | ·
O=C1NCCN1CCNc1nc(NCc2ccccc2)nc2ccsc12 | 0 | -1 | 7 | 2 | 2 | 6 | ·
COc1ccc(C(C#N)=C2C=CC(=NO)C=C2)cc1 | 7 | -14 | 28* | 0 | -2 | 3 | 6
CCOc1ccc(-n2c(SCC(=O)c3ccc4ccccc4c3)nnc2-c2ccco2)cc1 | 21 | · | 46* | 5 | 2 | 0 | 8
O=C(Cc1cn(Cc2ccccc2)c2ccccc12)Nc1ccc(Nc2cccnc2)c(Br)c1 | 15 | · | 4 | -1 | -3 | -2 | ·
Cc1cc(C)c2c(=O)n(CC(=O)Nc3cccc(Cl)c3C)sc2n1 | 1 | 48* | 97* | -1 | 4 | 1 | 92*
CCN(CC)S(=O)(=O)c1ccc(C(=O)NCc2n[nH]c(=S)n2-c2ccc(Cl)c(Cl)c2)cc1 | 27 | -13 | 28* | -6 | 1 | -3 | 2
CC(=O)Nc1ccc(SCC(=O)c2c(N)n(Cc3ccccc3)c(=O)n(C)c2=O)cc1 | 0 | -4 | 25* | 3 | 0 | 5 | 18
COC(=O)[C@]12C[C@H](CC(=O)N3CCOCC3)C(=O)N(Cc3ccco3)C1=C[C@H](C1CCCC1)O[C@@H]2C | -1 | · | -5 | -2 | 0 | 1 | ·
CCCCOCCCNC(=O)C[C@@H]1C[C@]2(C(=O)OCC)CCC3=C2N(CCC3)C1=O | -3 | · | -2 | -5 | 4 | 0 | ·
O=C1CC(N2CCCCCC2)C(=O)N1c1ccc2c(c1)OCO2 (centres undefined) | 1 | 8 | 69* | -1 | 2 | 0 | 35*
C[C@H](CO)N1C[C@H](C)[C@@H](CN(C)C(=O)Nc2cccc(Oc3ccccn3)c2)OCc2cn(nn2)CCCC1=O | 0 | · | 2 | 8 | 1 | 20 | ·
COC(=O)C1=C(O)/C(=C\c2ccc(CNC(=O)C(=O)Nc3ccc(C)cc3)o2)N=C1C | 20 | 12 | 20 | 2 | 2 | 0 | ·
N#C/C(=C\c1ccc2c(c1)OCO2)C(N)=S | 1 | -18 | 25* | -2 | -3 | 0 | 7
OCC(O)C(O)C(O)C(O)C1NCCS1 (centres undefined) | 9 | -29 | 32* | -2 | -1 | -2 | 16
CC(C)(C)c1ccc(-n2nc(C(N)=O)c(O)cc2=O)cc1 | 6 | 12 | -1 | -1 | -1 | -2 | ·
CC(C)CN1C(=O)[C@]2(CC(=O)N(C)C2c2ccccc2)c2cc(-n3cc(CO)nn3)ccc21 (some centres undefined) | 0 | · | -2 | 1 | 5 | 7 | ·
COC(=O)c1ccc(CSc2n[nH]c(=S)s2)o1 | -1 | -5 | 27* | 4 | -3 | 1 | -1
O=C(Nc1ccc(Nc2ccccc2)cc1)c1ccc(Cl)c([N+](=O)[O-])c1 | 17 | -7 | 1 | 6 | -9 | 3 | ·
N#Cc1ccc(OC[C@@H](O)CN2CCC(C(O)(c3ccccc3)c3ccccc3)CC2)cc1F | -1 | · | -1 | 3 | 1 | 2 | ·
CCOC(=O)CNC(=O)CSc1nnc(-c2cccs2)o1 | 1 | · | 1 | 3 | -4 | 3 | ·
C[C@H](O)[C@@H]1C(=O)N2CCc3c([nH]c4cccc(-c5ccccc5)c34)[C@@H]2C[C@@H]1N(C)C(=O)Nc1ccccc1 | 8 | · | -4 | -1 | -4 | 1 | ·
SMILES | rCAG RNA binder | ABHD5 PLIN5 PPI | PRMT1 FP inh | MBD2 DNA inh | LEDGF integ inh | UHRF1 binding | PRMT1 inh conf
O=C1C=CC(=O)N1c1ccc2ccccc2c1 | 6 | 19 | 70* | 0 | 4 | -3 | 90*
CC(/C=C/c1ccc(Cl)o1)=C\C(=O)O | 2 | 14 | 4 | -2 | 1 | 3 | ·
COC(=O)[C@]12C[C@H](CC(=O)NCCC(C)C)C(=O)N(CCC3=CCCCC3)C1=C[C@H](C1CCCC1)O[C@@H]2C | 4 | · | 4 | -2 | 0 | -1 | ·
O=C1CCNc2ccc(-c3ccccc3)cc21 | -43 | -4 | 75* | -3 | -2 | -5 | 79*
COC(=O)[C@]12C[C@H](CC(=O)NCCC(C)C)C(=O)N(Cc3ccco3)C1=C[C@H](C1CCCC1)O[C@@H]2C | 2 | · | 0 | 6 | 1 | 0 | ·
CCOC(=O)Nc1cc(=O)c([N+](=O)[O-])c(N)[nH]1 | 1 | · | 0 | 1 | -4 | -2 | ·
O=C(CSc1nc2ccccc2nc1N1CCOCC1)NCc1ccc(Cl)cc1Cl | 2 | · | -3 | 0 | -1 | 0 | ·
CCn1ccc(C(=O)NC2C(=O)N3C(C(=O)O)=C(C)CSC23)n1 (centres undefined) | 1 | -7 | 7 | -1 | 0 | 11 | ·
O=C(/C=C/c1ccccc1)CCN1CCOCC1 | -1 | 14 | 27* | -2 | 4 | -2 | 58*
O=C(OCc1cn(Cc2ccccc2F)nn1)N1CCCC1 | 3 | · | 0 | -8 | -2 | 1 | ·
CCOC(=O)CSC1=C(C#N)C(=O)NC(c2ccc(OC)cc2)S1 (centres undefined) | 5 | -5 | 35* | -4 | 2 | 10 | 7
O=C1CCCC2=C1Sc1ccccc1N2 | -8 | 0 | 37* | -11 | 0 | 0 | 17
Oc1ccc2ccccc2c1CNc1cnc2ccccc2c1 | 7 | 22* | 43* | -4 | -7 | 0 | 29*
